Source: the antibiotic and cytotoxicity screens of Wong et al. (2023)
In all, about 39,000 compounds went through this assay and about 1,500 (3.8%) were called active. The sample as a whole holds a higher share of actives than the screen did.

What follows are compounds tested on HSkMC (human skeletal muscle cells) (assay: cytotoxicity call (relative viability < 0.9)). Settings: 10 µM.
In the case of `CC(N)O.Cc1cc(CC(C)CC(C)(C)C)n(O)c(=O)c1` (configuration not stated), the cytotoxicity call is reported as “inactive”.
In the case of `O=C1CN(S(=O)(=O)Cc2ccccc2)C[C@H]2[C@@H](c3ccc(C#Cc4ccc(F)cc4)cc3)[C@@H](CO)N12`, the cytotoxicity call is reported as “inactive”.
In the case of `O=C(NO)c1cn(-c2ccc(C[C@H]3C(=O)O[C@@H](Cc4ccccc4)[C@H]4[C@@H]5C=CCCC=C5CN43)cc2)nn1`, the cytotoxicity call is reported as “inactive”.
In the case of `C[C@H](CO)N1C[C@H](C)[C@@H](CN(C)C(=O)Nc2ccc(F)cc2)OCCCC[C@H](C)Oc2ccc(NC(=O)Cc3ccccc3)cc2C1=O`, the cytotoxicity call is reported as “inactive”.
For `C[C@H](CO)N1C[C@H](C)[C@H](CN(C)C(=O)Nc2cccc3ccccc23)OCCCC[C@H](C)Oc2ccc(NS(=O)(=O)c3cn(C)cn3)cc2C1=O`, the cytotoxicity call was “inactive”.
For `C[C@H]1CN([C@@H](C)CO)C(=O)c2cc(NC(=O)Nc3ccc(C(F)(F)F)cc3)ccc2O[C@H]1CN(C)Cc1ccccc1`, the cytotoxicity call was “active”.
With `C[C@H](CO)N1C[C@H](C)[C@H](CN(C)S(=O)(=O)c2ccc(-n3cccn3)cc2)OCc2cn(nn2)CCCC1=O` the cytotoxicity call was “inactive”.
With `O=C1CN(S(=O)(=O)Cc2ccccc2)C[C@H]2[C@@H](c3ccc(C#Cc4cccc(F)c4)cc3)[C@H](CO)N12` the cytotoxicity call was “inactive”.
For `COCCN1CCO[C@@H]2CN(Cc3cnn(C)c3)C[C@@H]21`, the cytotoxicity call was “inactive”.
For `CN1N=C2CCN(C(=O)[C@@H](COCc3ccccc3)NC(=O)C(C)(C)N)C[C@@]2(Cc2ccccc2)C1=O`, the cytotoxicity call was “inactive”.
`COc1ccccc1C#Cc1ccc2c(c1)O[C@H](CN(C)Cc1cncnc1)[C@@H](C)CN([C@H](C)CO)S2(=O)=O` was tested, and the cytotoxicity call was “inactive”.
`CC(C)CC#Cc1ccc2c(c1)O[C@@H](CN(C)C(=O)Cc1ccccn1)[C@@H](C)CN([C@H](C)CO)S2(=O)=O` was tested, and the cytotoxicity call was “inactive”.
With `COc1ccc(S(=O)(=O)Nc2ccc3c(c2)CC(=O)N([C@H](C)CO)C[C@@H](C)[C@H](CN(C)Cc2ccncc2)O3)cc1` the cytotoxicity call was “inactive”.
With `CC(C)C[C@H](NC(=O)[C@H](CCc1ccccc1)NC(=O)CN1CCOCC1)C(=O)N[C@@H](Cc1ccccc1)C(=O)N[C@@H](CC(C)C)C(=O)[C@@]1(C)CO1` the cytotoxicity call was “active”.
With `NC(=O)[C@H]1[C@@H]2C(=O)O[C@@H](c3ccccc3)[C@@H](c3ccccc3)N2[C@@H](c2ccccc2OCCO)[C@]12C(=O)Nc1ccc(C#CC3=CCCCC3)cc12` the cytotoxicity call was “active”.
With `C[C@@H]1CN([C@@H](C)CO)C(=O)c2cc(NC(=O)Nc3cccc4ccccc34)ccc2O[C@@H](C)CCCCO[C@H]1CN(C)C(=O)Nc1ccc2c(c1)OCO2` the cytotoxicity call was “inactive”.
In the case of `Cc1ccc(S(=O)(=O)Nc2ccc3c(c2)C(=O)N([C@@H](C)CO)C[C@H](C)[C@@H](CN(C)C(=O)Nc2c(C)noc2C)OCCCC[C@@H](C)O3)cc1`, the cytotoxicity call is reported as “inactive”.
In the case of `CCN1C(=O)CS/C1=N\N1CCOCC1`, the cytotoxicity call is reported as “inactive”.
In the case of `CCCCCCCC/C=C\CCCCCCCC(N)=O`, the cytotoxicity call is reported as “inactive”.
`C[C@H]1CCCCO[C@H](CN(C)C(=O)Nc2cccc3ccccc23)[C@@H](C)CN([C@@H](C)CO)C(=O)c2cc(NS(=O)(=O)c3ccc(F)cc3)ccc2O1` was tested, and the cytotoxicity call was “active”.
`CO[C@H]1C[C@H](O[C@@H]2/C(C)=C/C[C@@H]3C[C@@H](C[C@]4(CC[C@H](C)[C@@H](C5CCCCC5)O4)O3)OC(=O)[C@@H]3C=C(C)/C(=N/O)[C@H]4OC/C(=C\C=C\[C@@H]2C)[C@]43O)O[C@@H](C)[C@@H]1O` was tested, and the cytotoxicity call was “active”.
`Cc1ccc(-c2nn[nH]n2)n1C` was tested, and the cytotoxicity call was “inactive”.
With `C[N+](C)(CCOc1ccccc1)Cc1ccccc1.O=C(O)c1cc2ccccc2c(Br)c1O` the cytotoxicity call was “inactive”.
With `CC(C)c1c(O)ccc2c1CCC1C(C)(C)CCCC21C` (configuration not stated) the cytotoxicity call was “inactive”.
With `C[C@@H]1CN([C@@H](C)CO)C(=O)c2cc(C#CCN(C)C)cnc2O[C@H]1CN(C)S(C)(=O)=O` the cytotoxicity call was “inactive”.
For `O=C([C@H]1[C@H](CO)[C@H]2Cn3c(cccc3=O)[C@H]2N1C(=O)C1CCCC1)N1CCOCC1`, the cytotoxicity call was “inactive”.
For `C[C@H](CO)N1C[C@H](C)[C@H](CN(C)S(=O)(=O)c2ccc(Cl)cc2)OCCCC[C@H](C)Oc2ccc(NC(=O)c3ccncc3)cc2C1=O`, the cytotoxicity call was “inactive”.
For `CC(C)(C)c1cc(CCC(=O)OCC(COC(=O)CCc2cc(C(C)(C)C)c(O)c(C(C)(C)C)c2)(COC(=O)CCc2cc(C(C)(C)C)c(O)c(C(C)(C)C)c2)COC(=O)CCc2cc(C(C)(C)C)c(O)c(C(C)(C)C)c2)cc(C(C)(C)C)c1O`, the cytotoxicity call was “inactive”.
With `C[C@@H]1CCCCO[C@H](CN(C)S(=O)(=O)c2ccccc2)[C@H](C)CN([C@@H](C)CO)C(=O)c2cc(NC(=O)Nc3cccc4ccccc34)ccc2O1` the cytotoxicity call was “inactive”.
With `COc1ccc2c3c([nH]c2c1)[C@H](CO)N(C[C@]13CCN(CC1)C(=O)Nc1c(noc1C)C)C(=O)Nc1ccc(cc1)F` the cytotoxicity call was “inactive”.
In the case of `CCC(=O)N1C[C@]2(C1)CN([C@@H](CO)c1[nH]c3cc(ccc3c12)OC)S(=O)(=O)C`, the cytotoxicity call is reported as “inactive”.
For `Cc1ccccc1S(=O)(=O)N1C[C@@H](O)COC[C@@H]2O[C@H](CC(=O)N3CCOCC3)CC[C@H]21`, the cytotoxicity call was “inactive”.
In the case of `COc1ccccc1C#Cc1ccc2c(c1)O[C@H](CN(C)Cc1cncnc1)[C@@H](C)CN([C@@H](C)CO)S2(=O)=O`, the cytotoxicity call is reported as “inactive”.
For `C[C@@H]1CN([C@@H](C)CO)S(=O)(=O)c2ccc(C#C[C@@H](C)O)cc2O[C@H]1CN(C)C(=O)C1CCCCC1`, the cytotoxicity call was “inactive”.
In the case of `Cc1noc(C)c1S(=O)(=O)Nc1ccc2c(c1)C(=O)N([C@@H](C)CO)C[C@H](C)[C@@H](CN(C)C(=O)Nc1ccc(C(F)(F)F)cc1)OCCCC[C@@H](C)O2`, the cytotoxicity call is reported as “inactive”.
With `C[C@@H]1CN([C@@H](C)CO)S(=O)(=O)c2ccc(C#CCN(C)C)cc2O[C@@H]1CN(C)Cc1ccncc1` the cytotoxicity call was “inactive”.
In the case of `COc1cc2c(NC3CCN(C)CC3)nc(N3CCCN(C)CC3)nc2cc1OCCOCCN(C)C`, the cytotoxicity call is reported as “inactive”.
`O=C1O[C@H](c2ccccc2)[C@H](c2ccccc2)N2[C@H]1[C@@H](C(=O)NC[C@@H](O)c1ccccc1)[C@]1(C(=O)Nc3ccc(C#CC4(O)CCCCCC4)cc31)[C@H]2c1ccccc1OCCO` was tested, and the cytotoxicity call was “inactive”.
`C[C@@H]1CN([C@@H](C)CO)C(=O)c2cc(NC(=O)NC3CCCCC3)ccc2O[C@H]1CN(C)Cc1ccc(Oc2ccccc2)cc1` was tested, and the cytotoxicity call was “active”.
`C[C@@H]1CN([C@H](C)CO)C(=O)c2cc(NC(=O)Nc3cccc4ccccc34)ccc2O[C@@H]1CN(C)Cc1ccc2c(c1)OCO2` was tested, and the cytotoxicity call was “inactive”.
In the case of `C[C@@H]1CN([C@@H](C)CO)C(=O)c2cccc(NC(=O)Nc3ccc(C(F)(F)F)cc3)c2O[C@@H]1CN(C)CC1CCCCC1`, the cytotoxicity call is reported as “inactive”.
In the case of `Cl.Clc1ccc2c(c1)CCc1cccnc1C2=C1CCNCC1`, the cytotoxicity call is reported as “inactive”.
For `CN1C(=O)c2cc(NC(=O)C3CCOCC3)ccc2OC[C@@H]2O[C@H](CC(=O)NCc3ccccc3F)CC[C@H]21`, the cytotoxicity call was “inactive”.
`Cc1ccc(S(=O)(=O)Nc2ccc3c(c2)C(=O)N([C@@H](C)CO)C[C@@H](C)[C@H](CN(C)Cc2ccc(Cl)c(Cl)c2)OCCCC[C@@H](C)O3)cc1` was tested, and the cytotoxicity call was “inactive”.
With `CO[C@@H]1CN(C)C(=O)c2cc(NS(=O)(=O)CC(F)(F)F)ccc2OC[C@@H](C)N(Cc2cccnc2)C[C@@H]1C` the cytotoxicity call was “inactive”.
With `COc1ccc(S(=O)(=O)Nc2cccc3c2O[C@H](CN(C)Cc2ccncc2)[C@@H](C)CN([C@H](C)CO)C3=O)cc1` the cytotoxicity call was “inactive”.
With `C[C@H]1CN([C@@H](C)CO)C(=O)Cc2cc(NC(=O)Nc3ccc(F)cc3)ccc2O[C@@H]1CN(C)CC1CCCCC1` the cytotoxicity call was “inactive”.
In the case of `C[C@@H]1CCCCO[C@@H](CN(C)Cc2ccc(Cl)c(Cl)c2)[C@H](C)CN([C@H](C)CO)C(=O)c2cc(NS(=O)(=O)c3ccccc3)ccc2O1`, the cytotoxicity call is reported as “active”.
In the case of `CO[C@@H]1CN(C)C(=O)c2ccc(NS(=O)(=O)c3cccc(C)c3)cc2OC[C@@H](C)N(Cc2cc(F)ccc2F)C[C@H]1C`, the cytotoxicity call is reported as “inactive”.
In the case of `COc1ccc(S(=O)(=O)N2C[C@H](O)COC[C@H]3O[C@H](CC(=O)NCCCN4CCOCC4)CC[C@@H]32)cc1`, the cytotoxicity call is reported as “inactive”.
With `C[C@@H]1CN([C@@H](C)CO)C(=O)Cc2cc(NS(=O)(=O)c3ccc(Cl)cc3)ccc2O[C@@H]1CN(C)Cc1ccc(Oc2ccccc2)cc1` the cytotoxicity call was “active”.
With `COc1ccc(S(=O)(=O)Nc2cccc3c2O[C@@H](CN(C)Cc2ccncc2)[C@H](C)CN([C@@H](C)CO)C3=O)cc1` the cytotoxicity call was “inactive”.
In the case of `CC(C)c1cccc(C(C)C)c1NC(=O)Cc1cccs1`, the cytotoxicity call is reported as “inactive”.
For `COc1ccc(S(=O)(=O)N2C[C@@H](O)COC[C@H]3O[C@@H](CC(=O)NCCCN(C)C)CC[C@@H]32)cc1`, the cytotoxicity call was “inactive”.
With `O=C(C[C@H]1CC[C@@H]2[C@H](COC[C@H](O)CN2S(=O)(=O)c2ccc(Cl)cc2)O1)NCCN1CCCCC1` the cytotoxicity call was “inactive”.
In the case of `CO[C@H]1O[C@@H](COC(C)=O)[C@@H](OC(C)=O)C(C#N)(C#N)[C@@H]1OC(C)=O`, the cytotoxicity call is reported as “inactive”.
`C[C@@H]1CN([C@@H](C)CO)C(=O)Cc2cc(NC(=O)Nc3ccc(C(F)(F)F)cc3)ccc2O[C@@H]1CN(C)S(C)(=O)=O` was tested, and the cytotoxicity call was “inactive”.
In the case of `C[C@@H]1CN([C@H](C)CO)C(=O)Cc2cc(NS(=O)(=O)c3ccc(Cl)cc3)ccc2O[C@H]1CN(C)Cc1ccc(C(F)(F)F)cc1`, the cytotoxicity call is reported as “active”.
With `C[C@@H]1CCCCO[C@H](CN(C)C(=O)Nc2cccc3ccccc23)[C@H](C)CN([C@H](C)CO)C(=O)c2cc(NS(=O)(=O)c3cccs3)ccc2O1` the cytotoxicity call was “active”.
`CCCN(C)C[C@@H]1OCCCC[C@@H](C)Oc2ccc(NC(=O)Nc3ccc(C(F)(F)F)cc3)cc2C(=O)N([C@H](C)CO)C[C@@H]1C` was tested, and the cytotoxicity call was “inactive”.
For `C[C@@H]1O[C@@H](O[C@H]2[C@H](O[C@H]3[C@H](O)[C@@H](O[C@@H]4O[C@H](CO)[C@@H](O)[C@H](O)[C@H]4O)[C@H](O[C@H]4CC[C@]5(C)[C@H]6CC[C@]78OC[C@@]9(CCC(C)(C)C[C@@H]97)[C@H](O)C[C@@]8(C)[C@]6(C)CC[C@H]5C4(C)C)O[C@@H]3C(=O)O)O[C@H](CO)[C@H](O)[C@@H]2O)[C@H](O)[C@H](O)[C@H]1O`, the cytotoxicity call was “active”.
`Nc1ccc(S(N)(=O)=O)cn1` was tested, and the cytotoxicity call was “inactive”.
